Experimental findings from PubChem BioAssay (NCI) are described below.

Test systems include DU-145 prostate; K-562 leukemia; MALME-3M melanoma; MDA-MB-231 breast; RXF 393 renal; SF-268 CNS; SF-295 CNS; SF-539 CNS; UACC-257 melanoma; M14 melanoma; HCT-15 colon; HT29 colon; SNB-75 CNS; SNB-19 CNS; U251 CNS; PC-3 prostate; SK-MEL-5 melanoma; UACC-62 melanoma; LOX IMVI melanoma; SK-MEL-28 melanoma.
Holding throughout (assay): NCI-60 one-dose screen, 48 h (100 = growth as untreated, 0 = no growth, -100 = all killed)
Holding throughout (details): 10 µM unless noted

Each structure is given as a SMILES string. About 83,000 compounds went through this panel and 20% of them were active in at least one assay; those are over-represented in the sample as a whole.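 The test compound was applied at a single concentration to cells in 96-well plates for 48 hours, and percent growth was recorded.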 A number with no mark means an inactive call. Activity calls are given as the source filed them. The calls were made as follows: active = growth percent below 10; inactive = the rest.

In the case of `C/C(=N\N=C1/SCC(=O)N1c1ccccc1)c1ccco1`, the growth in the test on DU-145 prostate was 119%; in the test with K-562 leukemia it was 96.4%; in the test on MALME-3M melanoma, 82.1%; in the test with MDA-MB-231 breast, 93.2%; in the test on RXF 393 renal, 112%; in the test with SF-268 CNS, 91.6%. Besides, the growth in the test on SF-295 CNS was 98.3%; with SF-539 CNS, 118%; with UACC-257 melanoma, 118%; in the test with M14 melanoma it was 176%; in the test on HCT-15 colon, 112%; in the test with HT29 colon, 136%. The growth in the test on SNB-75 CNS is 185%; in the test on SNB-19 CNS it was 113%; in the test on U251 CNS it was 102%; in the test with PC-3 prostate it was 94.7%; with SK-MEL-5 melanoma, 88.8%; in the test with UACC-62 melanoma, 122%. The growth was 94.2% in the test on LOX IMVI melanoma and 112% with SK-MEL-28 melanoma.

In the case of `CCc1ccc(C2=C/C(=C/c3ccc(Cl)cc3)C(=O)N2CCc2ccc(S(N)(=O)=O)cc2)cc1`, the growth with DU-145 prostate is 43.8%; with K-562 leukemia it was 11%; with MALME-3M melanoma, 41.5%; with MDA-MB-231 breast, 43.8%; with RXF 393 renal it was 7.12% (active); with SF-268 CNS, 45.6%. Moreover, the growth in the test on SF-295 CNS was 25.9%; in the test on SF-539 CNS, 56.1%; in the test on UACC-257 melanoma, 39.4%; with M14 melanoma, 30.6%; with HCT-15 colon, 17.7%; in the test on HT29 colon, 6.46% (active). In addition, the growth is 52.5% in the test with SNB-75 CNS; 54.6% with SNB-19 CNS; 25.1% with U251 CNS; 11.5% in the test on PC-3 prostate; 41.4% with SK-MEL-5 melanoma; 31.2% in the test on UACC-62 melanoma. Also, the results for the growth in the test with LOX IMVI melanoma and in the test with SK-MEL-28 melanoma were 24.3% and 38.2%, respectively.

Regarding `Cc1c(C(C)(C)C)cc(C(C)(C)C)c2c1CN(C)CO2`, the growth in the test with DU-145 prostate was 112%; in the test with K-562 leukemia, 99.4%; in the test on MALME-3M melanoma, 95.5%; in the test on MDA-MB-231 breast, 110%; in the test with RXF 393 renal it was 122%; with SF-268 CNS, 103%. The growth in the test on SF-295 CNS was 103%; with SF-539 CNS, 103%; with UACC-257 melanoma, 99.5%; with M14 melanoma it was 118%; in the test on HCT-15 colon, 108%; with HT29 colon, 105%. For the same compound, the growth with SNB-75 CNS was 102%; in the test with SNB-19 CNS, 112%; in the test with U251 CNS it was 109%; with PC-3 prostate, 110%; in the test with SK-MEL-5 melanoma, 127%; in the test with UACC-62 melanoma it was 114%. Moreover, the growth with LOX IMVI melanoma is 106%; in the test on SK-MEL-28 melanoma, 102%.

Regarding `S=C=NP1(N=C=S)=NP(N=C=S)(N=C=S)=NP(N=C=S)(N=C=S)=NP(N=C=S)(N=C=S)=N1` (stereo not given), the growth in the test with DU-145 prostate was 113%; with K-562 leukemia, 86.4%; with MALME-3M melanoma, 91.4%; in the test on MDA-MB-231 breast it was 105%; in the test with RXF 393 renal it was 109%; in the test with SF-268 CNS it was 103%. Also, the growth in the test with SF-295 CNS was 97.8%; in the test with SF-539 CNS, 94.7%; with UACC-257 melanoma, 94.8%; in the test with M14 melanoma, 93.4%; in the test on HCT-15 colon, 103%; in the test with HT29 colon it was 92.9%. In addition, the growth in the test on SNB-75 CNS was 80.7%; in the test on SNB-19 CNS, 109%; with U251 CNS it was 94.7%; in the test on PC-3 prostate it was 86.4%; with SK-MEL-5 melanoma, 98.6%; with UACC-62 melanoma, 97.7%. Besides, the growth was 97.8% in the test with LOX IMVI melanoma and 107% with SK-MEL-28 melanoma.

As to `COc1ccc(C(=O)NC(=O)Nc2ccc3c(c2)NC(=O)/C3=C\c2[nH]c(C)c(C(=O)O)c2C)cc1`, the growth is 71.1% with DU-145 prostate; 79.3% in the test with K-562 leukemia; 41.9% with MALME-3M melanoma; 86.8% with MDA-MB-231 breast; 49.1% in the test with RXF 393 renal; 61.4% in the test with SF-268 CNS. The growth in the test with SF-295 CNS was 105%; in the test on SF-539 CNS, 72.9%; in the test with UACC-257 melanoma it was 107%; with M14 melanoma, 90.5%; with HCT-15 colon, 93.5%; in the test with HT29 colon it was 45.1%. For the same compound, the growth is 73.7% with SNB-75 CNS; 80.3% in the test with SNB-19 CNS; 52.9% in the test on U251 CNS; 86.1% with PC-3 prostate; 87.1% in the test with SK-MEL-5 melanoma; 91.3% in the test with UACC-62 melanoma. Further, the growth was 82.5% in the test on LOX IMVI melanoma and 102% in the test on SK-MEL-28 melanoma.

Regarding `COc1ccc(-c2ccc(NC(=O)Nc3cccc(C(F)(F)F)c3)c(C)n2)cc1`, the growth was 68.8% in the test on DU-145 prostate; 32.5% with K-562 leukemia; 90.6% in the test with MALME-3M melanoma; 68.6% with MDA-MB-231 breast; 85.9% with RXF 393 renal; 74.5% in the test on SF-268 CNS. The growth in the test with SF-295 CNS is 47.6%; in the test with SF-539 CNS, 80.8%; in the test on UACC-257 melanoma, 61.4%; in the test with M14 melanoma it was 37.2%; in the test on HCT-15 colon it was 40.9%; in the test on HT29 colon, 47.7%. In addition, the growth was 77.6% with SNB-75 CNS; 67.8% with SNB-19 CNS; 50.2% with U251 CNS; 24.4% in the test on PC-3 prostate; 41.6% with SK-MEL-5 melanoma; 63.9% in the test on UACC-62 melanoma. Moreover, the growth in the test on LOX IMVI melanoma is 47.7%; in the test on SK-MEL-28 melanoma it was 69.3%.

For the compound `CCCCC(=O)Nc1nc2ccc(SCCC)cc2s1`, the growth is 67.4% with DU-145 prostate; 16.5% in the test on K-562 leukemia; 50% in the test with MALME-3M melanoma; 51.9% in the test with MDA-MB-231 breast; 45.9% with RXF 393 renal; 61.6% in the test with SF-268 CNS. The growth was 45.1% with SF-295 CNS; 50.5% in the test with SF-539 CNS; 66.8% in the test on UACC-257 melanoma; 37.3% in the test on M14 melanoma; 43.6% in the test with HCT-15 colon; 18% in the test on HT29 colon. Also, the growth with SNB-75 CNS is 33.2%; with SNB-19 CNS, 64.4%; with U251 CNS, 39.9%; in the test on PC-3 prostate it was 47.8%; in the test on SK-MEL-5 melanoma it was 42.7%; in the test on UACC-62 melanoma, 43.3%. Further, the growth in the test with LOX IMVI melanoma is 43.2%; in the test with SK-MEL-28 melanoma it was 64.8%.
